We go through 85 compounds from PubChem BioAssay AID1851 (National Center for Advancing Translational Sciences (NCATS), 2009).

Molecules are shown by their SMILES. About 5,800 (36%) of roughly 16,000 compounds were called active. Not shown: some 23% with an inconclusive outcome. Some of the results follow. A number with no mark means an inactive call. Calls follow the shape of the dose curve; as a rule, active = well fitted curve in the direction sought with a large enough effect; inconclusive = small, poorly fitted or top-dose-only effect, or effect the other way; inactive = no such curve, though single readings can be large or run the other way.
% is scaled to controls: 0 for no effect and ±100 for the full control effect.

The target in this assay is Cytochrome P450 2C19 (Homo sapiens) (UniProt P33261). Nature of the assay: Cytochrome panel assay with activity outcomes. Particulars: recombinant CYP, pro-luciferin dealkylation, luminescence, p450-cyp2c19; series mostly up to 57.1 µM.
Sequence of Cytochrome P450 2C19 (Homo sapiens) (P33261 whole entry, looked up): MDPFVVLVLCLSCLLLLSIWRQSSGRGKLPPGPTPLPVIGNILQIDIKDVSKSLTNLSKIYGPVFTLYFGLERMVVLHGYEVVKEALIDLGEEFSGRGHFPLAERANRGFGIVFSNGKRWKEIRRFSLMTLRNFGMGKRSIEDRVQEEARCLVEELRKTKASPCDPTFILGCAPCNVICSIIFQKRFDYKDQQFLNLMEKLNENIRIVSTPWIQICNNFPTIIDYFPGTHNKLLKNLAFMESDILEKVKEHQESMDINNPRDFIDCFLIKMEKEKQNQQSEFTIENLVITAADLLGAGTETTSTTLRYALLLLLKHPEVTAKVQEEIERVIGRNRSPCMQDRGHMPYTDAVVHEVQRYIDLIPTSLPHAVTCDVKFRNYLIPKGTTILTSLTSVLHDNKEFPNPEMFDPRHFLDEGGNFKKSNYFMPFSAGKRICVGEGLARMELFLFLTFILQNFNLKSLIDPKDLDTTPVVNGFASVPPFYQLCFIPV
Take `O=S(=O)(c1ccccc1)N1CCC[C@@]2(CCN(c3ccncc3)C2)C1`: the half-maximal activity concentration (AC50) is 0.398 µM (active).

Regarding `O=C1c2ccccc2NC(c2ccc(F)cc2)N1Cc1ccco1` (stereo not given), the concentration at half-maximal activity (AC50) was 3.55 µM (active).

As for `CS(=O)(=O)Nc1ccc(S(=O)(=O)N2CCOCC2)cc1`, the AC50 result is “inactive”.

Turning to `CCOC(=O)c1cc(NC(=O)c2ccc(OC)cc2)c(=O)oc1-c1ccccc1`, the half-maximal activity concentration (AC50) is 2.82 µM (active).

Take `COCCNc1ncnc2ccc(-c3ccccc3OC)cc12`: the concentration at half-maximal activity (AC50) is 5.01 µM (active).

For `Cc1c(/C=C2\SC(=O)N(CC(=O)Nc3ccc4c(c3)OCO4)C2=O)c2ccccc2n1C`, the concentration at half-maximal activity (AC50) is 2.51 µM (active).

`COc1cccc(-c2cc(NCCc3c[nH]c4ccc(OC)cc34)ncn2)c1`: the AC50 is 0.501 µM (active).

For the compound `COc1ccc2c(c1)-c1c(sn(-c3ccc(OC)c(OC)c3)c1=S)C(C)(C)N2`, the AC50 was 6.31 µM (active).

Regarding `O=C(O)CCNc1ncnc2nc[nH]c12`, the activity, negative = inhibition is 35.9% [at 11.4 µM].

Consider `COC(=O)C(NC(=O)c1ccccc1)=C1C=C(C)OC(C)=C1`, for which the AC50 result was “inactive”.

As to `O=C(CSc1nc(-c2ccccc2)cs1)N1CCc2ccccc21`, the concentration at half-maximal activity (AC50) was 2 µM (active).

As for `Cc1c(NC(=O)C2CCN(S(=O)(=O)c3ccc(Cl)cc3)CC2)c(=O)n(-c2ccccc2)n1C`, the AC50 result is “inactive”.

Consider `CCN(CC)S(=O)(=O)c1ccc(OC)c(NC(=O)c2cc([N+](=O)[O-])ccc2Cl)c1`, for which the AC50 entry is “inactive”.

As for `COc1ccccc1CNc1cc(-c2ccccc2C)ncn1`, the AC50 was 1 µM (active).

Regarding `Cc1ccc(-c2ncccc2OC(=O)C23CC4CC(CC(C4)C2)C3)cc1`, the AC50 was 14.1 µM (active).

Turning to `Cc1nc2cnc(N(C)C)nc2n(C)c1=O`, the AC50 entry is “inactive”.

As to `CCOC(=O)C1=C(C)NC(C)=C(C(=O)OC)[C@H]1c1cccc([N+](=O)[O-])c1`, the AC50 is 0.251 µM (active).

On to `COc1cccc(-c2nccc(NCc3ccccc3OC)n2)c1`, for which the AC50 was 5.01 µM (active).

Take `O=C1c2ccccc2-c2ccc(N(Cc3ccc(Br)cc3)Cc3ccc(Br)cc3)cc21`: the activity, negative = inhibition is -10.9% [at 11.4 µM].

For the compound `N#Cc1c(N2CCN(C(=O)c3ccccc3Cl)CC2)nc(-c2ccccc2)c2c1CCCC2`, the concentration at half-maximal activity (AC50) is 3.98 µM (active).

As to `NC(N)=NN=Cc1c(Cl)cccc1Cl`, the AC50 entry is “inactive”.

Regarding `COc1ccc([N+](=O)[O-])cc1NC(=O)CC(C)c1ccccc1` (stereo not given), the AC50 was 3.55 µM (active).

On to `O=C(O)[C@H]1CCCNC1`, for which the AC50 entry was “inactive”.

On to `NS(=O)(=O)c1cc2c(cc1C(F)(F)F)N[C@H](Cc1ccccc1)NS2(=O)=O`, for which the AC50 result is “inactive”.

On to `C[C@@H]1CCN=C(N)S1`, for which the AC50 entry was “inactive”.

In the case of `Brc1ccc(/C=C/C=N/Nc2nc3ccccc3s2)cc1`, the half-maximal activity concentration (AC50) was 3.55 µM (active).

Regarding `CN1CCN(C(c2ccccc2)c2ccccc2)CC1`, the AC50 entry is “inactive”.

As to `O=C(O)c1ccc2c3c1cccc3c(=O)n1c3ccccc3nc21`, the half-maximal activity concentration (AC50) was 3.98 µM (active).

`COC(=O)N1CCC2(CCCN(C(=O)Nc3cccc(F)c3)C2)CC1`: the AC50 result is “inactive”.

On to `C[C@@H](N1CCOCC1)[C@@](O)(c1ccccc1)c1ccccn1`, for which the activity, negative = inhibition was 5.67% [at 11.4 µM].

With `C=C1c2cccc(O)c2C(O)=C2C(=O)[C@@]3(O)C(O)=C(C(N)=O)C(=O)[C@@H](N(C)C)[C@@H]3[C@@H](O)[C@H]12`, the AC50 result was “inactive”.

Take `NC[C@@H]1O[C@H](C23CC4CC(CC(C4)C2)C3)Cc2c1ccc(O)c2O`: the AC50 entry was “inactive”.

On to `O=C(O)CCC(=O)c1ccc2sc3ccccc3c2c1`, for which the activity, negative = inhibition was 9.52% [at 11.4 µM].

For `COC(=O)C/C=C\[C@@H](C)[C@@H](/C=N\OC[C@@H](O)[C@H]1O[C@H]2OC(C)(C)O[C@H]2[C@@H]1O)OC`, the activity, negative = inhibition is -19.4% [at 11.4 µM].

For `C[N+](C)(C)CCCCCNCC12CC3CC(CC(C3)C1)C2`, the AC50 entry was “inactive”.

As to `NCCNC(=O)c1ccc(Cl)cc1`, the AC50 entry is “inactive”.

On to `COc1ncc2nc(-c3cc(F)cc(F)c3)c(=O)n(CCC#N)c2n1`, for which the AC50 result is “inactive”.

Turning to `O=C(O)[C@@H]1[C@@H](C(=O)Nc2ccccc2)[C@@H]2C=C[C@@H]1O2`, the activity, negative = inhibition was -3.64% [at 11.4 µM].

As to `CC(CO)Nc1nc(SCc2ccccc2)nc2sc3c(c12)CCC3` (stereo not given), the concentration at half-maximal activity (AC50) is 3.16 µM (active).

With `N#C/C(=C\c1cc([N+](=O)[O-])c(N2CCCCC2)cc1N1CCCCC1)c1nn(-c2ccccc2)c(N)c1C#N`, the AC50 was 0.282 µM (active).

Take `O=c1[nH]c2cc([N+](=O)[O-])c([N+](=O)[O-])cc2[nH]c1=O`: the AC50 result was “inactive”.

Turning to `COc1ccc(C[C@@H]2C(=O)N[C@H](C)C(=O)N(C)[C@@H]3Cc4ccc(cc4)Oc4cc(ccc4O)C[C@H](C(=O)N[C@@H](C)C(=O)N[C@H](C)C(=O)N2C)N(C)C3=O)cc1`, the activity, negative = inhibition is 1.07% [at 11.4 µM].

For `O=C(NNC(=S)NCc1ccco1)c1ccc(Cl)s1`, the AC50 was 7.94 µM (active).

For the compound `C[C@H]1CN(CCO)CCN1c1ccccc1`, the activity, negative = inhibition was 34.1% [at 11.4 µM].

For the compound `CN(Cc1cc(Br)cc(Br)c1O)Cc1c(O)ccc2ccccc12`, the AC50 is 0.501 µM (active).

For the compound `N=C(N)SCCc1ccc(CCSC(=N)N)cc1`, the AC50 result is “inactive”.

On to `COc1ncnc(NS(=O)(=O)c2ccc(N)cc2)c1OC`, for which the activity, negative = inhibition is -33.9% [at 25.6 µM].

As to `Oc1ccc2ccccc2c1Cc1c(O)ccc2ccccc12`, the half-maximal activity concentration (AC50) was 0.316 µM (active).

In the case of `O=C(O)c1cc(C(=O)C(=O)c2cc(C(=O)O)c(O)c3ccccc23)c2ccccc2c1O`, the activity, negative = inhibition is -29.3% [at 11.4 µM].

Regarding `COC(=O)N1CCC2(CC1)CN(C(=O)Nc1ccccc1)C2`, the AC50 result is “inactive”.

Take `O=[N+]([O-])c1ccccc1N=Nc1c(O)[nH]c2ccc(S(=O)(=O)O)cc12`: the activity, negative = inhibition was -23.2% [at 11.4 µM].

With `C/C(CCC(=O)OC[C@@H]1O[C@H](C#Cc2ccccc2)C=C[C@@H]1Oc1ccc(C)cc1)=N/O[C@@H](C)CN1CCCc2nc(C)c(C)cc21`, the half-maximal activity concentration (AC50) is 3.16 µM (active).

As to `COc1ccccc1CNS(=O)(=O)c1ccc2[nH]cc(C(=O)O)c(=O)c2c1`, the AC50 entry was “inactive”.

On to `CCCN[C@@H](C)C(=O)Nc1ccccc1C`, for which the AC50 entry was “inactive”.

On to `COc1ccc2c(c1OC)C(=O)N(C(C)C(=O)O)C2=O` (stereo not given), for which the AC50 entry is “inactive”.

With `CCOc1ccc(N2C(=O)c3cccnc3C2=O)cc1`, the AC50 entry was “inactive”.

Regarding `O=C(Nc1cnn(Cc2ccc(Cl)cc2Cl)c1)c1cc(-c2cccs2)on1`, the AC50 is 4.47 µM (active).

Turning to `COc1cccc([C@@H]2Oc3ccc(OC)cc3C(=O)[C@H]2O)c1`, the half-maximal activity concentration (AC50) is 1 µM (active).

As to `CC(C)C(=O)NC(=S)Nc1ccccc1C(=O)Nc1ccccc1`, the concentration at half-maximal activity (AC50) was 15.8 µM (active).

With `CCc1ccc(/C=C\C(=O)N2CCc3ccccc3C2)cc1`, the AC50 is 4.47 µM (active).

Regarding `COC(=O)[C@@]1(Cc2ccc(OC)cc2)[C@@H]2[C@@H](CC(=O)[C@H]2CC(=O)C(=O)N(C)C)CN1C(=O)c1ccccc1`, the AC50 result is “inactive”.

As for `N#[N+]c1ccc(Nc2ccccc2)cc1`, the activity, negative = inhibition is 23.3% [at 11.4 µM].

Consider `CCCN(CCc1ccccc1)[C@H]1CCc2c(O)cccc2C1`, for which the AC50 result is “inactive”.

In the case of `Cc1ccc(NC(=S)NC2CCCC2)cc1`, the concentration at half-maximal activity (AC50) was 3.55 µM (active).

For `CC(C)CN1CC[C@@]2(CCCN(S(=O)(=O)c3ccccc3)C2)C1`, the AC50 entry is “inactive”.

For the compound `CC(C)(C)N1C(=O)[C@@H]2[C@H]3C(=CC[C@H]2C1=O)C(=O)[C@H]1O[C@H]1[C@H]3O`, the activity, negative = inhibition is 18.8% [at 11.4 µM].

Consider `c1ccc(CN(CC2=NCCN2)c2ccccc2)cc1`, for which the AC50 entry was “inactive”.

For the compound `O=C(Nc1cc(C(F)(F)F)ccc1N1CCCCC1)c1ccc(Br)o1`, the concentration at half-maximal activity (AC50) is 11.2 µM (active).

Consider `CN1CCN2c3ncccc3Cc3ccccc3C2C1` (stereo not given), for which the concentration at half-maximal activity (AC50) was 0.0501 µM (active).

Regarding `COc1cccc(Cn2c(=O)cnc3cnc(N(C)C)nc32)c1`, the concentration at half-maximal activity (AC50) is 2.51 µM (active).

Turning to `COc1ccc(C(=O)Nc2ccc(NC(=O)c3ccco3)c(Cl)c2)cc1OC`, the AC50 result is “inactive”.

On to `CCCC(=O)Nc1cccc(Oc2nc(C)cc(C)c2C#N)c1`, for which the half-maximal activity concentration (AC50) is 17.8 µM (active).

As to `Cc1cc2c(nc1C)CCCCN2C[C@H](C)O/N=C\[C@@H](C)[C@H](OCc1ccccc1)C(C)C`, the activity, negative = inhibition was -20.8% [at 11.4 µM].

Consider `O=C(CC1(O)CCCCC1)OC1CCCC1`, for which the AC50 is 1.58 µM (active).

Consider `CC1CCN(c2cc(N3CCC(C)CC3)c([N+](=O)[O-])cc2/C=C(\C#N)c2nn(-c3ccccc3)c(N)c2C#N)CC1`, for which the concentration at half-maximal activity (AC50) was 0.447 µM (active).

Consider `CC(=O)Oc1ccc(C(c2ccc(OC(C)=O)cc2)c2ccccn2)cc1`, for which the AC50 entry is “inactive”.

In the case of `NCCNS(=O)(=O)c1ccc(N)cc1`, the activity, negative = inhibition was -4.78% [at 11.4 µM].

Take `CCN1C(=O)C(CC(=O)Nc2ccc(OC)cc2)N(Cc2cccs2)C1=S` (stereo not given): the half-maximal activity concentration (AC50) was 0.355 µM (active).

For `CC1(C)C2([N+](=O)[O-])CN3CC1([N+](=O)[O-])CN(C2)C31CCCC1`, the AC50 entry is “inactive”.

As for `COc1ccccc1CNc1cc(-c2ccccc2OC)ncn1`, the concentration at half-maximal activity (AC50) was 1.58 µM (active).

As to `COc1ccc(/C(O)=C2/C(=O)C(=O)N(CCN3CCOCC3)C2c2ccc(C)cc2)cc1` (stereo not given), the AC50 result was “inactive”.

Consider `COc1ccc(Sc2ccc(NC(=O)c3ccccc3Cl)cc2C#N)cc1`, for which the concentration at half-maximal activity (AC50) was 2.82 µM (active).

In the case of `CC(C)(N=NC(C)(C)C(=N)N)C(=N)N`, the activity, negative = inhibition is 41.9% [at 11.4 µM].

On to `CCC(Sc1nc2cc3c(cc2c(=O)n1Cc1ccco1)OCO3)C(=O)Nc1ccccc1OC` (stereo not given), for which the AC50 was 2.51 µM (active).

As to `NC(N)=NC[C@@H]1COC2(CCCCC2)O1`, the AC50 result was “inactive”.

A word on the AC50: it is the concentration giving half of the maximal activity seen.
